Here are results for 96 molecules from PubChem BioAssay AID902 (National Center for Advancing Translational Sciences (NCATS), 2007).

Where “and” joins values, the source holds several entries; their conditions need not be identical. Equal entries are not always repeated. Among all 130,000 compounds or so, about 1,900 (1.5%) were called active. A call without a number means that no potency is given here. Not shown: some 5% with an inconclusive outcome. The call rests on the fitted dose curve; in most records, active means well fitted cell-killing curve with a large enough effect; inconclusive means small, poorly fitted or top-dose-only effect; inactive means no such curve, though single readings can be large or run the other way. Only a selection was taken, and actives are over-represented in it overall. A structure can be active in one record and inactive in another.
Potency means the concentration at half of the fitted maximal effect.

The experiment in a line: qHTS Screen for Compounds that Selectively Target Cancer Cells with p53 Mutations: Cytotoxicity of p53ts Cells at the Nonpermissive Temperature. Further: nearly all actives have a fitted effect of over 55% in size. The settings on record: H1299-p53A138V viability at 39C, ATP luminescence, 24 h; series mostly up to 46.1 µM. (Quantitative high-throughput screening tests each substance at several concentrations.)
As for `O=C(CCn1ccc2cc(S(=O)(=O)N3CCCC3)ccc21)NCc1cccc(Cl)c1`, the Potency entry is “inactive”.
To `CCC1CCCCN1S(=O)(=O)c1ccc(NC(=O)c2cc(=O)c3ccccc3o2)cc1` (stereo unspecified) belongs “inactive”; to `O=C(c1ccc2c(c1)N(Cc1ccccc1)C(=O)c1ccccc1S2(=O)=O)N1CCCC1`, “inactive”; to `CCOc1ccc(NC(=O)c2c(NCc3cccc(OC)c3OC)sc3c2CCC3)cc1`, “inactive”.
Under `COc1ccc(Cn2c(C(=O)O)c(CNCCc3cccs3)c3ccc(OC)cc32)cc1` stands “inactive”.
To `Cn1c(=NC(=O)c2cnccn2)sc2ccccc21` belongs 10 µM (active).
Turning to `Cc1c(C(=O)N2CC(C)OC(C)C2)sc2nc(-c3ccccc3)cn12` (stereo unspecified), the Potency entry was “inactive”.
To `CCn1nc(C(=O)OCC(=O)N2c3ccccc3CC2C)c2ccccc2c1=O` (stereo unspecified) belongs “inactive”.
To `O=C(Nc1ccc(NC(=O)c2cccs2)cn1)c1ccco1` belongs 10 µM (active); to `O=C(O)Cc1ccc(NC(=O)c2cccs2)cc1`, “inactive”.
Under `COc1ccc(CCN(C)CCN2C(=O)c3ccccc3C2=O)cc1OC` stands “inactive”.
Regarding `CSc1nc(Nc2ccc(F)cc2)cc(-c2ccccc2)n1`, the Potency was 12.6 µM (active).
Consider `Cc1ccc2c(=O)c(C(=O)c3cccc(Cl)c3)cn(CC(=O)NCc3ccccc3)c2n1`, for which the Potency result is “inactive”.
To `CCN(CC)S(=O)(=O)c1cc(C(=O)Nc2ccccn2)ccc1C` belongs 12.6 µM (active).
Consider `Cc1ccn2c(Nc3ccc4c(c3)OCCO4)c(-c3ccc(C)s3)nc2c1`, for which the Potency is 12.6 µM (active).
To `COc1cccc(C(=O)Nc2ccc3nc4n(c(=O)c3c2)CCCCC4)c1` belongs “inactive”; to `CC1CCc2noc(NC(=O)c3ccc([N+](=O)[O-])cc3)c2C1` (stereo unspecified), “inactive”.
Under `c1ccc(-c2nc(NCc3ccco3)c3ccccc3n2)cc1` stands “inactive”; under `CC1=C(c2ccc(C)cc2)S(=O)(=O)NC1=NCCCN1CCN(c2cc(C)ccc2C)CC1`, “inactive”; under `CCOc1ccc(NC(=O)CN(Cc2ccccc2)S(=O)(=O)c2ccc(Cl)cc2)cc1`, “inactive”.
In the case of `O=C(Nc1cc(-c2nc3ccccc3o2)ccc1Cl)c1cc([N+](=O)[O-])ccc1N1CCOCC1`, the Potency entry was “inactive”.
As for `COc1ccc(CC(=O)NCCc2sc3nc(-c4ccc(OC)cc4)nn3c2C)cc1`, the Potency entry was “inactive”.
As for `NC(=O)c1ccccc1NC(=O)c1ccccc1F`, the Potency entry is “inactive”.
Under `CCOC(=O)C1=C(c2ccc(OC)cc2)C(=O)c2ccccc2C1=O` stands 7.08 µM (active); under `CCCc1nnc(NC(=O)c2cc(OC)cc(OC)c2)s1`, “inactive”.
`O=C(c1cccc(C(=O)N2CCc3ccccc32)n1)N1CCc2ccccc21`: the Potency result was “inactive”.
Under `CCOc1ccc(N(Cc2ccccc2)C(=O)c2nc(SCC)ncc2Cl)cc1` stands “inactive”; under `CCCCS(=O)(=O)c1oc(-c2cccs2)nc1S(=O)(=O)c1ccccc1`, 3.16 µM (active); under `O=C(Cn1c(=O)sc2ccccc21)Nc1nc2c(s1)CCCC2`, “inactive”.
To `CCCCOc1ccc(C(=O)N2CC(=O)Nc3ccc(Br)cc3C2c2ccc(F)cc2)cc1` (stereo unspecified) belongs “inactive”; to `CCOC(=O)c1c(C)[nH]c(C)c1S(=O)(=O)N1CCCC(C(=O)NCc2ccccc2Cl)C1` (stereo unspecified), “inactive”; to `CC(C)c1ccc(NC(=O)c2ccc(Cn3nc(N4CCN(c5ccccc5)CC4)ccc3=O)o2)cc1`, “inactive”.
To `Cc1ccc(NC(=O)Cn2c(=O)n(-c3ccccc3)c(=O)c3c4c(sc32)CCCC4)cc1` belongs 12.6 µM (active); to `O=C(O)c1ccc(NC(=O)c2cccs2)cc1`, “inactive”; to `Cc1ccc(C(=O)N2CCCCCC2)cc1Br`, “inactive”.
As to `CCOc1ccc(-n2c(C)nc3c(cnn3-c3ccc(C)cc3)c2=O)cc1`, the Potency result was “inactive”.
Under `CCc1cccc(NC(=O)Cn2nc(CC)n3c(cc4cc(C)ccc43)c2=O)c1` stands 25.1 µM (active); under `COc1ccccc1-n1nnnc1S(=O)(=O)Cc1ccc(Cl)cc1`, 6.31 µM (active); under `COc1ccccc1C(=O)Nc1c(C(=O)Nc2ccc(C)cc2)oc2ccccc12`, “inactive”.
To `Oc1c(C(c2ccccc2Cl)N2CCOCC2)sc2nc(-c3ccco3)nn12` (stereo unspecified) belongs “inactive”.
Take `COc1ccc(-n2cnc3cc(C(=O)NC4CCCC4)ccc32)cc1`: the Potency result is “inactive”.
Under `CC(C)c1nc(-c2ccccn2)no1` stands “inactive”; under `Cc1cccc(OCCSc2nc3ccccc3n2CC(=O)N2CCCCC2)c1C`, “inactive”.
Turning to `O=C(CSc1ncc(-c2ccccc2)[nH]1)Nc1ccc(F)cc1F`, the Potency entry was “inactive”.
To `CCCCN(CCCNC(=O)c1cc(Nc2ccccc2OC)nc2ccccc12)c1ccccc1` belongs “inactive”; to `CCC(=O)N1c2ccccc2CC1C(=O)N1CCN(c2ccccc2)CC1` (stereo unspecified), “inactive”.
Consider `COc1ccccc1Nc1cc(C(=O)NCCCN(C)C2CCCCC2)c2ccccc2n1`, for which the Potency was 10 µM (active).
Under `CCOc1ccc(C2C(C(=O)NC)=C(C)Nc3nc4ccccc4n32)cc1OC` (stereo unspecified) stands “inactive”.
For `Cc1sc(C2C(C#N)=C(N)N(c3cccc(Cl)c3)C3=C2C(=O)CCC3)cc1CN1CCOCC1` (stereo unspecified), the Potency entry was “inactive”.
Under `CC1(C)N=C(SCc2ccccc2Cl)c2ccccc2N1` stands “inactive”; under `Cc1ccc(NC(=O)c2cccc(N(C)C)c2)cc1NC(=O)c1ccc(O)cc1`, 7.94 µM (active); under `O=C(/C=C/c1cn(CC(O)CN2CCc3ccccc32)c2ccccc12)c1ccc(Br)cc1` (stereo unspecified), “inactive”.
On to `Cc1nc2ccn(Cc3cccs3)c(=O)c2cc1C(=O)NCc1ccc(Cl)cc1`, for which the Potency entry is “inactive”.
To `CCc1nn(CC(=O)Nc2cc(C)cc(C)c2)c(=O)c2cc3sccc3n12` belongs “inactive”; to `CCc1ccc(NC(=O)C2CCCN2S(=O)(=O)c2ccc3nc(-c4ccccc4)[nH]c3c2)cc1` (stereo unspecified), “inactive”.
Consider `Cc1cccc(N2CCN(C(=O)c3oc(=O)c4ccccc4c3-c3ccccc3)CC2)c1C`, for which the Potency entry was “inactive”.
Under `Cc1ccccc1-c1nc(CS(=O)(=O)CC(=O)N2CCc3ccccc3C2)c(C)o1` stands “inactive”.
Consider `Cn1nnnc1SCCNCc1ccc(Cl)c(Cl)c1`, for which the Potency result was “inactive”.
Under `CCC(CC)c1nnc(NS(=O)(=O)Cc2ccccc2)s1` stands “inactive”.
Under `CC(C)c1ccc(C2CC(=O)N3CN(C4CCCCC4)CSC3=C2C#N)cc1` (stereo unspecified) stands “inactive”; under `CCN(CC)C(=O)CSc1ncnc2c1cnn2-c1ccccc1`, “inactive”; under `COc1c2c(cc3occ(-c4ccc5c(c4)OCO5)c(=O)c13)OC(C)(C)C=C2`, 10 µM (active).
For `Cc1ccc(O)c(NC(=O)CCS(=O)(=O)c2nc(-c3ccc4c(c3)OCO4)cc(C(F)(F)F)n2)c1`, the Potency was 3.16 µM (active).
To `Cc1nc2ccccc2n1C(=O)N1CCOCC1` belongs “inactive”; to `O=C(O)c1ccc(Cn2c(SCc3ccc(F)cc3)nc3ccncc32)cc1`, “inactive”; to `CCN(CCCNC(=O)c1ccc(Sc2ccc(C)cc2)c(NC(C)=O)c1)c1cccc(C)c1`, “inactive”.
On to `CCCN(C(=O)Cn1cc(S(=O)(=O)N2CCN(c3ccccc3F)CC2)c2ccccc2c1=O)c1cccc(C)c1`, for which the Potency result was “inactive”.
To `COc1ccccc1N1CCN(Cc2nnnn2CCc2ccccc2)CC1` belongs “inactive”.
In the case of `O=C(/C=C/c1ccccc1)N1CCN(Cc2cc(=O)n3nc(-c4ccccc4F)sc3n2)CC1`, the Potency entry was “inactive”.
Consider `CC(C)c1ccc(NC(=O)c2cc(S(=O)(=O)N3CCc4ccccc4C3)ccc2F)cc1`, for which the Potency is 31.6 µM (active).
With `COc1cccc(NC(=O)CSc2cc(=O)n(C)c3ccc(Cl)cc23)c1`, the Potency entry is “inactive”.
As to `CN1CCC[C@@H]1CCO[C@](C)(c1ccccc1)c1ccc(Cl)cc1`, the Potency entry is “inactive and 12.6 µM (active)”.
With `CCCCOc1ccc(Cn2c(=O)oc3ccc(C)cc32)cc1OC`, the Potency entry is “inactive”.
Take `Cc1ccc(Nc2c(-c3ccc(C)s3)nc3ccccn23)cc1`: the Potency result was “inactive”.
Under `Cc1cccc(NC(=O)CSc2ncc(-c3ccccc3)[nH]2)c1C` stands “inactive”; under `Cc1ccc(C(=O)Nc2ccc(OCc3cc(=O)n4c5c(sc4n3)CCCC5)cc2)cc1`, “inactive”; under `Cc1c(NC(=O)Cc2ccccc2)cccc1-c1nc2cccnc2s1`, “inactive”.
Take `Cc1ccc(C)c(N2CCN(CCCNC(=O)Nc3ccc(Cl)cc3)CC2)c1`: the Potency was 10 µM (active).
To `CCC(C)c1ccc2oc(-c3ccc(NC(=O)c4cc5ccccc5o4)cc3)nc2c1` (stereo unspecified) belongs “inactive”; to `O=C(Nc1cccc(NC(=O)c2ccco2)c1)c1cnccn1`, “inactive”; to `c1coc(-c2nc3nc4ccccc4n3nc2-c2ccco2)c1`, “inactive”.
Under `CCc1cccc(-n2nnc(-c3nsc(NC(=O)c4ccc(C)cc4)n3)c2C)c1` stands “inactive”; under `CCCS(=O)(=O)c1ncc(Cl)c(C(=O)Nc2scc(-c3ccccc3)c2C(=O)OCC)n1`, 7.94 µM (active).
Under `Cc1oc2ccc(O)c(CN3CCC(C)CC3)c2c1C(=O)Nc1ccccc1` stands “inactive”.
With `COc1ccc(NS(=O)(=O)c2cc3c4c(c2)CC(=O)N4CCC3)cc1Cl`, the Potency entry is “inactive”.
Under `O=C(Nc1cccnc1)c1noc2c1CCCCC2` stands 12.6 µM (active); under `Cc1oc2ccc(O)c(CN3CCOCC3)c2c1C(=O)Nc1cccc(Cl)c1C`, “inactive”; under `Cc1cccc(C2CC(=O)Oc3c2c(=O)n(C)c2ccccc32)c1` (stereo unspecified), “inactive”.
As to `Cc1cccc(NC(=O)c2cc(S(=O)(=O)N3CCC4(CC3)OCCO4)ccc2F)c1`, the Potency entry was “inactive”.
Under `COc1ccc(-c2nc(S(=O)(=O)c3ccccc3)c(N3CCCCC3)o2)cc1` stands “inactive”; under `CCC(CC)c1nn2cc(-c3ccccc3)nc2s1`, 6.31 µM (active).
Take `COc1ccccc1N1CCN(C(=O)CN(Cc2ccc(Cl)cc2)S(C)(=O)=O)CC1`: the Potency result was “inactive”.
To `Cn1c(=O)c2sccc2n2c(CCC(=O)NCc3ccccc3Cl)nnc12` belongs “inactive”; to `CCOc1cc(C(=O)Nc2ncccn2)cc(OCC)c1OCC`, “inactive”.
For `c1ccc(-n2ncc3c2ncn2c(C4CCCCC4)nnc32)cc1`, the Potency result was “inactive”.
Turning to `CCCCNc1ccc(-c2nc(-c3ccncc3)no2)cc1[N+](=O)[O-]`, the Potency entry was “inactive”.
